# Reference: the supplement of paper PMC10849652
# Targets with a hit are over-represented here; the source holds about 8,800 in all. About 0.5% of all pairs of compound and target were hits. Values without a mark were called inactive.
# Columns and labels:
# Experiment in all cases: log2 fold change, soluble protein after heating vs DMSO (PISA); higher = thermal stabilisation; K562 lysate, 10 uM; active = over 0.2 and 3.5 SD of the protein, either way, in both replicates (recomputed)
# [1] = compound: C=CC(=O)N1CCC[C@@H](n2nc(-c3ccc(Oc4ccccc4)cc3)c3c(N)ncnc32)C1 [ibrutinib]
# Method in brief: (§1)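 K562 pellets were dounce-homogenised in PBS pH 7.4 containing 1 mM MgCl2, and the crude extract, at 1 mg/mL protein, was exposed to 10 μM compound for 30 min. Aliquots were heated for 3 min across 48°C-58°C, pooled, brought to 0.5% NP-40 at 4°C and spun at 21,000xg for 90 min, with the supernatant taken as soluble protein. TMTpro 16plex LC-MS/MS with equalised channel sums quantified that protein. Values are log-two fold changes in thermal stability relative to solvent controls, taken from duplicates.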
# [2] = compound: CC(=O)c1cnc2ccc(-c3cc(Cl)c(O)c(Cl)c3)nc2c1N[C@H]1CC[C@H](CN(C)C)CC1
# Method in brief: as §1
# [3] = compound: CC(C)(C)Cn1c(N)nc2ccc(-c3[nH]c(C(C)(C)C)nc3-c3ccc(F)cc3)nc21 [ralimetinib]
# Method in brief: as §1
# [4] = compound: CC(C)(O)CC(=O)NCCn1ccc2ncnc(Nc3ccc(Oc4cccc(C(F)(F)F)c4)c(Cl)c3)c21
# Method in brief: as §1
# [5] = compound: CC(C)C1=C2N=C(C=C(N2N=C1)NCC3=CC=CC=C3)NCCCCCCN
# Method in brief: as §1
# [6] = compound: CC1=C(C(CC(=O)N1)C2=CC=C(C=C2)C(F)(F)F)C(=O)NC3=C(C=C4C(=C3)C=NN4)F
# Method in brief: as §1
# [7] = compound: CC1=C(C2=C(C=C1)C(=O)C3=CC=CC=C3N2CCCN)C
# Method in brief: as §1
# [8] = compound: CC1=C(C=C(C=C1)NC(=O)C2=CC(=CC=C2)C(C)(C)C#N)NC3=CC4=C(C=C3)N=CN(C4=O)C
# Method in brief: as §1
# [9] = compound: CC1=C(C=C(C=C1)NC(=O)C2=CC(=CC=C2)N(C)C)NC(=O)C3=CC=C(C=C3)O
# Method in brief: as §1
# [10] = compound: CC1=CC=C(C=C1)SC2=C3C=C(SC3=CN=C2)C(=O)N
# Method in brief: as §1
# [11] = compound: CCCS(=O)(=O)Nc1ccc(F)c(C(=O)c2c[nH]c3ncc(-c4ccc(Cl)cc4)cc23)c1F [vemurafenib]
# Method in brief: as §1
# [12] = compound: CCCS(=O)(=O)Nc1ccc(F)c(C(=O)c2c[nH]c3ncc(Cl)cc23)c1F
# Method in brief: as §1
# [13] = compound: CCN(CCCOc1ccc2c(Nc3cc(CC(=O)Nc4cccc(F)c4)[nH]n3)ncnc2c1)CCOP(=O)(O)O [barasertib]
# Method in brief: as §1
# [14] = compound: CC[C@@H]1C(=O)N(C)c2cnc(Nc3ccc(C(=O)NC4CCN(C)CC4)cc3OC)nc2N1C1CCCC1
# Method in brief: as §1
# [15] = compound: CC[C@@H]1C(=O)N(C)c2cnc(Nc3ccc(C(=O)N[C@H]4CC[C@H](N5CCN(CC6CC6)CC5)CC4)cc3OC)nc2N1C(C)C [volasertib]
# Method in brief: as §1
# [16] = compound: CCn1c(C(=O)N(C2CC2)C2CC2)cc2c3c(ncn3C)c(Nc3cc(C)n(C)n3)nc21
# Method in brief: as §1
# [17] = compound: CCn1cc(-c2ccnc3[nH]c(-c4cccc(CN(C)C)c4)cc23)c(-c2ccc(NC(=O)N(C)C)cc2)n1
# Method in brief: as §1
# [18] = compound: CN1CCC(CNc2ccc3ncc(-c4cccc(OC(F)(F)F)c4)n3n2)CC1
# Method in brief: as §1
# [19] = compound: CN1CCN(CCOc2cc(OC3CCOCC3)c3c(Nc4c(Cl)ccc5c4OCO5)ncnc3c2)CC1 [saracatinib]
# Method in brief: as §1
# [20] = compound: CN1CCN(c2nc(C3=C(c4c[nH]c5ccccc45)C(=O)NC3=O)c3ccccc3n2)CC1 [sotrastaurin]
# Method in brief: as §1
# UniProt Q9BTC8, sequence (Q9BTC8 whole entry, looked up): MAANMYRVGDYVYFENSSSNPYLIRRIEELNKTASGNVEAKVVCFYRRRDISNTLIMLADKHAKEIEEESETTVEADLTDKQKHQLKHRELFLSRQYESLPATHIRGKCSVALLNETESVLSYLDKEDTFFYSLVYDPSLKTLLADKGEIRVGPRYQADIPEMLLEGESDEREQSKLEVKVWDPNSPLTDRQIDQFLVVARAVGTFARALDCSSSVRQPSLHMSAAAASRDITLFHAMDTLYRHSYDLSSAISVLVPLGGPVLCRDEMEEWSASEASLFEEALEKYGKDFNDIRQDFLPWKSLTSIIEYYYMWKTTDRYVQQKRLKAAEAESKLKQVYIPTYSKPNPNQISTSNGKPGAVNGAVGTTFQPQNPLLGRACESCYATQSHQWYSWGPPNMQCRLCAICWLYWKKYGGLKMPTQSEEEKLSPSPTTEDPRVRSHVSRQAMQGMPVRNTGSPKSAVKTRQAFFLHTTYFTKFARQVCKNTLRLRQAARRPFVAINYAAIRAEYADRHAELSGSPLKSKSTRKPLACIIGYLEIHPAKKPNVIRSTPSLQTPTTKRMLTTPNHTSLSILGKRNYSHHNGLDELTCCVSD
# UniProt Q8TEM1, sequence (Q8TEM1 whole entry, looked up): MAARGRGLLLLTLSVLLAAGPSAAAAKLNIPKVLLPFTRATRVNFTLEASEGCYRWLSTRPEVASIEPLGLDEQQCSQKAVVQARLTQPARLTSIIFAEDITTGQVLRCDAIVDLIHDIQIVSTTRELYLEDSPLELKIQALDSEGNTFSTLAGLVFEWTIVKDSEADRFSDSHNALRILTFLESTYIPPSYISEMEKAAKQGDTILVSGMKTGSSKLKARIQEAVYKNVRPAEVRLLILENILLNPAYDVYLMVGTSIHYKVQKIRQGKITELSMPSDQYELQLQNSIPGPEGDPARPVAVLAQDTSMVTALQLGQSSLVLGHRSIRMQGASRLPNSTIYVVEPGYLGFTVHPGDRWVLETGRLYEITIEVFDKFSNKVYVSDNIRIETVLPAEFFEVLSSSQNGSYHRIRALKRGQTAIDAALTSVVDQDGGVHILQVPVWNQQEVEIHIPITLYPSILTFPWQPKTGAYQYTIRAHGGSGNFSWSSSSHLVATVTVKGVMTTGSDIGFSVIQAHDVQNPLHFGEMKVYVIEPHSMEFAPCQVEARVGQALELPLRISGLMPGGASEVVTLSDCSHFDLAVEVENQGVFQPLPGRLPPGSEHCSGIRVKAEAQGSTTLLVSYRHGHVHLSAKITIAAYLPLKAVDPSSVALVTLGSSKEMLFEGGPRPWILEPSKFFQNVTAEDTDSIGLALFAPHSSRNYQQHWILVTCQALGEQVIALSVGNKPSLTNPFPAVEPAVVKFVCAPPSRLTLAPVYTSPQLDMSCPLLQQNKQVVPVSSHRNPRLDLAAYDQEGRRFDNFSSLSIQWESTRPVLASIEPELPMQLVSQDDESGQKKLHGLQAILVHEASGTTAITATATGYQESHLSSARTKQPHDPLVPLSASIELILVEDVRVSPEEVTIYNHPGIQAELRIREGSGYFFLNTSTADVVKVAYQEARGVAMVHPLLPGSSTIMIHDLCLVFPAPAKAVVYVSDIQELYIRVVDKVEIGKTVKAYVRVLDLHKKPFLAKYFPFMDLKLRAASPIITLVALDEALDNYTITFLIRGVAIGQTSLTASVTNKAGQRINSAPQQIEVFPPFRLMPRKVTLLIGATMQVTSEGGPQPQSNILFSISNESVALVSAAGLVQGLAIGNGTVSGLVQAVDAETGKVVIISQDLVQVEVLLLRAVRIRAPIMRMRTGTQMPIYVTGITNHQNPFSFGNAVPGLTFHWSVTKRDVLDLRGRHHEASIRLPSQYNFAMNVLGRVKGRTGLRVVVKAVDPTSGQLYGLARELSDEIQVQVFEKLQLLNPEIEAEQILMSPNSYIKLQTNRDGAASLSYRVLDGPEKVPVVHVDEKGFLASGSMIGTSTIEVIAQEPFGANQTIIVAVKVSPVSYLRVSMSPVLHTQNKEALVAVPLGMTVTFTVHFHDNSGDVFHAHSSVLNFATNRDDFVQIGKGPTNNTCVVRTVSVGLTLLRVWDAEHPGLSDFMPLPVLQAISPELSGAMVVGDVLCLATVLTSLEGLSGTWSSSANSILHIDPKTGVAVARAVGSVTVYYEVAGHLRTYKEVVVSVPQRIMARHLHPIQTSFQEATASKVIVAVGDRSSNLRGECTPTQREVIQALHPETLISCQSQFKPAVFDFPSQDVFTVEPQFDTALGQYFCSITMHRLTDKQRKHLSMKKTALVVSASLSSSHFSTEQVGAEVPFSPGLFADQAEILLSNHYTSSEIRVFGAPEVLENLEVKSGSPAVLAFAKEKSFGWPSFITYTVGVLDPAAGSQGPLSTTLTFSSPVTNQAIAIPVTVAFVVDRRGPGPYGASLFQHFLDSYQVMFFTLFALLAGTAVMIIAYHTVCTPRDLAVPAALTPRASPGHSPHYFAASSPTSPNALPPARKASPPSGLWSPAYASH
# UniProt Q96I59, sequence (Q96I59 whole entry, looked up): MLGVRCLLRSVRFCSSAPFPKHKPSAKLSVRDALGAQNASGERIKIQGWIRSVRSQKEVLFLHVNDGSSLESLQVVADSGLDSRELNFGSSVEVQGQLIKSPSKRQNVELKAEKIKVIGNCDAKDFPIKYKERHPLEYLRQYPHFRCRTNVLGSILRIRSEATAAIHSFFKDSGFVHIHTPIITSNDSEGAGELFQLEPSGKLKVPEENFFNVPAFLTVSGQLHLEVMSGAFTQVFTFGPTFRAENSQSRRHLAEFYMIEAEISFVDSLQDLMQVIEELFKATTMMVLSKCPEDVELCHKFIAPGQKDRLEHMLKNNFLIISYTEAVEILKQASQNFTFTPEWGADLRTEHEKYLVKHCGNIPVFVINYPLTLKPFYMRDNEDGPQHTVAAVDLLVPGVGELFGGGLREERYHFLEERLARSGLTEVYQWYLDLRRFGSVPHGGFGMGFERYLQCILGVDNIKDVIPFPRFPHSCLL
# UniProt Q9UDX5, sequence (Q9UDX5 whole entry, looked up): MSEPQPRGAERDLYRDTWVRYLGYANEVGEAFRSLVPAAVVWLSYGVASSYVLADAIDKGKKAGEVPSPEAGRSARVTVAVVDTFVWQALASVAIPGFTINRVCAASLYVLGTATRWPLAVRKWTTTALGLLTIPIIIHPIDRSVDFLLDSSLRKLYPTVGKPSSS
# UniProt O00221, sequence (O00221 whole entry, looked up): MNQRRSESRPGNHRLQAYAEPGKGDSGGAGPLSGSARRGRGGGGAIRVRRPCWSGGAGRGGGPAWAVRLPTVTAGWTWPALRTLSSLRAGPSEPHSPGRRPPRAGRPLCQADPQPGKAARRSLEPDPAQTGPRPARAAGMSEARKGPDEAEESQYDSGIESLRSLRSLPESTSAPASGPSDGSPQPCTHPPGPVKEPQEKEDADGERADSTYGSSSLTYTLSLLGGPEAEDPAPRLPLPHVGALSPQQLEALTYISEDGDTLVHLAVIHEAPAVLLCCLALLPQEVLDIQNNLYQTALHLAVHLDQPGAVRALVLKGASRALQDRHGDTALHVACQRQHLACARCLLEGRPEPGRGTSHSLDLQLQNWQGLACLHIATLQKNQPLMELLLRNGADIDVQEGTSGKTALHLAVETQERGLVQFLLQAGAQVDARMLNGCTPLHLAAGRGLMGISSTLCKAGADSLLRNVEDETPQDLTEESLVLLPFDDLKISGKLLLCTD
# UniProt P15559, sequence (P15559 whole entry, looked up): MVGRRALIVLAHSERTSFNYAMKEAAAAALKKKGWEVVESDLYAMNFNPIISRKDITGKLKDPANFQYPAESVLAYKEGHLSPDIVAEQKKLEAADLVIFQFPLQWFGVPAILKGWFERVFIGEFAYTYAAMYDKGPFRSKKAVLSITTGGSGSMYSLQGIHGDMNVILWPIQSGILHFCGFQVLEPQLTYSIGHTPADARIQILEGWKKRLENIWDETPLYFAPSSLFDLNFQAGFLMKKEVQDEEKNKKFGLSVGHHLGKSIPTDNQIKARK
# UniProt Q96NT1, sequence (Q96NT1 whole entry, looked up): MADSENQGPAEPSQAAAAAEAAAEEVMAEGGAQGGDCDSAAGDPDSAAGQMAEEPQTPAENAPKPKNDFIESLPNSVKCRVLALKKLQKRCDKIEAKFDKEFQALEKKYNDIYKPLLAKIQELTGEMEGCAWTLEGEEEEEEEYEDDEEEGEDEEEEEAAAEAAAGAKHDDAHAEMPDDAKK
# UniProt P00480, sequence (P00480 whole entry, looked up): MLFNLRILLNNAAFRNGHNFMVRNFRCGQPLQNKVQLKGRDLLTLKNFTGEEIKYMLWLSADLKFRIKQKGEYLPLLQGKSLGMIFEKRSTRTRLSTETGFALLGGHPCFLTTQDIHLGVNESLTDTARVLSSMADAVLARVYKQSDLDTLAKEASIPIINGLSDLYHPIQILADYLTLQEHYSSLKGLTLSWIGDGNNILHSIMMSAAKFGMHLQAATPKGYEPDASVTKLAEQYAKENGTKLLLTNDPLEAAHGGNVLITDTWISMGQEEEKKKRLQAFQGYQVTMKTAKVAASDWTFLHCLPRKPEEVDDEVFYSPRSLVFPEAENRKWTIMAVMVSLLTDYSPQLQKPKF
# UniProt O75607, sequence (O75607 whole entry, looked up): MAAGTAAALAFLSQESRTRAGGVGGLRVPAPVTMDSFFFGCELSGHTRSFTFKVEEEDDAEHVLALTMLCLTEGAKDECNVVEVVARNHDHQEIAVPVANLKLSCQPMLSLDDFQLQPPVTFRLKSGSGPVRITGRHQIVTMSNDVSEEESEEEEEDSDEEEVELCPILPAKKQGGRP
# UniProt Q9Y5N5, sequence (Q9Y5N5 whole entry, looked up, one chain of several): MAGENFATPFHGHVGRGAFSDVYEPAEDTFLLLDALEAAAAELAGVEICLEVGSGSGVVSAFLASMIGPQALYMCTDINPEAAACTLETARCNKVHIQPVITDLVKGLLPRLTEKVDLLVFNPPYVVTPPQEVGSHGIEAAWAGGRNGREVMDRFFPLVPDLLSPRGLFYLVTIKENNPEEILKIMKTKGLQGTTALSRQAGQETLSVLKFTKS
Target,log2 fold change [1],log2 fold change [2],log2 fold change [3],log2 fold change [4],log2 fold change [5],log2 fold change [6],log2 fold change [7],log2 fold change [8],log2 fold change [9],log2 fold change [10],log2 fold change [11],log2 fold change [12],log2 fold change [13],log2 fold change [14],log2 fold change [15],log2 fold change [16],log2 fold change [17],log2 fold change [18],log2 fold change [19],log2 fold change [20]
N6AMT1 (UniProt Q9Y5N5),0.103,-0.03,0.005,-0.006,0.009,-0.045,-0.026,0.01,0.024,0.027,0.201,-0.016,0.113,0.005,-0.04,0.006,-0.047,-0.048,0.019,0.038
OTC (UniProt P00480),-0.089,0.001,0.065,-0.18,0.017,-0.055,0.065,0.156,-0.034,-0.004,0.072,-0.063,0.063,-0.246,0.018,-0.035,-1.43,0.371,0.012,0.282
MTA2 (UniProt O94776),-0.014,-0.023,0.03,0.021,0.032,0.011,0.018,-0.008,0.043,-0.009,0.007,0.018,0.026,0.03,-0.008,0.025,-0.021,-0.031,0.015,0.042
NPM3 (UniProt O75607),0.038,0.03,0.029,-0.077,0.018,0.048,-0.03,0.069,0.018,-0.037,0.052,0.03,-0.065,0.058,-0.015,-0.007,-0.376 (active),0.158,-0.023,0.025
NAP1L5 (UniProt Q96NT1),-0.056,0.018,-0.034,0.034,-0.037,-0.036,-0.045,-0.13,-0.036,-0.009,-0.094,0.005,0.037,0.181,-0.033,0.052,0.62 (active),-0.205,-0.15,0.08
NCKAP1L (UniProt P55160),-0.18,0.021,0.025,-0.04,-0.111,-0.051,-0.089,-0.012,0.04,0.025,-0.14,0.032,0.131,-0.068,0.004,-0.049,-0.025,-0.082,-0.083,0.032
NUF2 (UniProt Q9BZD4),-0.052,-0.051,0.03,0.015,-0.001,0.018,0.027,-0.011,0.044,0.009,-0.01,0.016,0.048,-0.126,-0.029,0.016,-0.069,-0.101,0.032,0.03
NFKBIE (UniProt O00221),-0.018,0.054,-0.008,-0.059,-0.05,0.015,-0.044,0.027,0.05,0.018,0.046,0.051,0.174,0.081,-0.106,-0.024,-0.07,-0.045,-0.123,-0.025
MTA3 (UniProt Q9BTC8),-0.048,-0.023,0.009,0.062,0.01,-0.047,0.031,-0.053,-0.052,-0.018,0.019,0.002,0.017,0.023,-0.022,-0.055,-0.017,-0.097,0.036,-0.006
MTFP1 (UniProt Q9UDX5),0.097,-0.065,-0.017,0.079,-0.058,0.018,0.009,-0.011,-0.048,-0.001,-0.025,0.031,0.012,0.036,0.041,0.061,-0.421 (active),0.041,-0.042,0.004
ORC3 isoform 2 (UniProt Q9UBD5),-0.034,0.007,0.034,-0.05,0.008,0.048,-0.036,0.003,0.029,-0.012,0.016,-0.008,0.022,-0.036,-0.059,-0.006,-0.063,-0.018,-0.001,0.027
NGLY1 (UniProt Q96IV0),0,-0.01,0.011,-0.008,0.03,-0.001,-0.01,-0.006,0.017,0,0.015,0.01,0.043,-0.102,-0.034,0.002,0.09,-0.02,0.013,0.024
NQO1 (UniProt P15559),0.009,-0.003,0.033,0.081,-0.009,0.001,0.159,0.038,-0.025,0.067,-0.014,0.026,0.163,-0.097,-0.082,-0.023,-0.067,-0.035,0.155,0.034
MTCH2 (UniProt Q9Y6C9),0.008,-0.022,0.022,0.023,0.044,-0.019,-0.011,0.043,-0.036,0.031,0.013,0.008,-0.02,0.021,0.05,-0.012,-0.155,0.014,-0.011,0.022
NARS2 (UniProt Q96I59),0.01,0.009,0.009,0.003,-0.001,0.017,-0.024,-0.007,0.045,0.038,0.022,0.028,0,-0.025,-0.067,0.041,-0.091,0.027,0.001,-0.024
NUP210 (UniProt Q8TEM1),-0.029,-0.01,-0.011,-0.075,-0.005,0.024,-0.017,-0.005,-0.027,-0.012,-0.009,0.048,0.072,-0.004,0.006,0.036,0.012,-0.015,0.029,-0.004
